The list is not random: actives were taken first. Their share in the collection is about 4.2%.
DAX1 inh: blocks DAX1 repression of SF-1 activated StAR promoter. HEK293T StAR-luciferase reporter, SF-1/DAX-1 repression relief. inhibition, % at 6.8 µM. 1.1% of 370,000 active. AID 652010;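 active = inhibition above the mean over all tested compounds plus 3 SD, cut at about 3.6% in these data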;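 also: higher inhibition means more luminescence from relief of DAX-1 repression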
ssDAF12 agonist: activators of S. stercoralis DAF-12 nuclear receptor; HEK293 ssDAF-12/GRIP1 lit1-tk-luc reporter, luminescence; % of 3 µM dafachronic acid response; activation, % at 6.8 µM; 1% of 370,000 active;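 active = activation above the mean over all tested compounds plus 3 SD, cut at about 0.9% in these data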
hcDAF12 agonist: H. contortus DAF-12 activation, primary screen | HEK293 hcDAF-12 lit1-tk-luc reporter, luminescence; 0% DMSO, 100% Δ7-dafachronic acid | activation, % at 6.8 µM | 1.4% of 370,000 active;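 active = activation above the mean of all tested compounds plus 3 SD, cut at about 5.5% in these data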
SMARCA2 act: increases SMARCA2 function in MMTV reporter cells; MG213 cells, MMTV-luciferase reporter, dexamethasone, overnight; AID 652017; activation, % at 9.1 µM; 1% of 370,000 active; in the data active = activation above about 7.8%
hgDAF12 agonist: activates the H. glycines DAF-12 receptor ligand-binding domain. HEK293 GAL4-hgDAF12 UAS-luciferase reporter, agonist luminescence; normalized to butyrate control. 1.8% of 370,000 active. activation, % at 6.8 µM;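 active = activation above a cutoff set at the mean of all screened compounds plus 3 SD, cut at about 10% in these data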
Large screens that a line does not name were inactive.

O=C(NCCOc1ccccc1)c1ccccc1Cl	hgDAF12 agonist 11.8
CCc1cc(C(=O)Cc2nc3ccccc3s2)c(O)cc1OCC(=O)O	ssDAF12 agonist 0.9
Cc1ncoc1C(=O)Nc1nccs1	none
COc1ccccc1N/C=C(\C#N)c1nc2ccccc2[nH]1	ssDAF12 agonist 1.2
Nn1c(SCc2ccc(Br)cc2)nnc1-c1ccncc1	none
COC(=O)C1CN(Cc2ccc(F)cc2)CCS(=O)(=O)N1Cc1cn(Cc2ccc(C)cc2)nn1 (stereo not drawn)	none
Fc1ccc(-c2nnc(-c3ccc(F)cc3)o2)cc1	none
COc1ccc(-c2nnc(-c3cccs3)o2)cc1OC	hgDAF12 agonist 12.0
C[C@@H]1CN([C@H](C)CO)C(=O)c2cc(NC(=O)Nc3ccc(F)cc3)ccc2O[C@@H](C)CCCCO[C@@H]1CN(C)C(=O)CCCN(C)C	none
CCOc1cccc(C(=O)Nc2ccc3[nH]ncc3c2)c1	hgDAF12 agonist 12.9
C[C@H]1CCCN1c1cccc2c1S(=O)(=O)N1CC[C@@H](C1)O2	none
Cc1ccc(N2C(=O)CC(c3c[nH]c4ccccc34)C2=O)cc1 (stereo not drawn)	none
CCN(CC)c1ccc(NC(=S)Nc2ccc(F)cc2)cc1	hgDAF12 agonist 12
O=C(Nc1nc2ccccc2[nH]1)c1ccc([N+](=O)[O-])cc1	none
C[C@H](CO)N1C[C@H](C)[C@@H](CN(C)S(=O)(=O)c2ccccc2)Oc2ccc(NC(=O)NC3CCCCC3)cc2C1=O	DAX1 inh 4.2
C/C(=N\NC(=O)c1ccc(C)cc1C)c1ccc2c(c1)Nc1ccccc1S2	SMARCA2 act 11
FC(F)(F)c1cccc(-c2cc3nc(NCCOc4ccccc4)ccn3n2)c1	hgDAF12 agonist 12
CC(=O)Cc1nsc(Nc2ccc3c(c2)OCCO3)n1	hgDAF12 agonist 11.6
Cc1ccccc1-n1c(-c2ccoc2C)n[nH]c1=S	ssDAF12 agonist 1.3
O[C@@H]1C[C@H](c2ccc(Cl)cc2)N(CC2CCCCC2)C[C@H]1n1cc(C2CC2)nn1	SMARCA2 act 7.9
COc1cccc(/C=C(\C#N)c2nc3ccccc3[nH]2)c1OCC(=O)O	none
O=C(NC(=S)N1CCc2ccccc21)C1CCC1	hcDAF12 agonist 5.7
COc1cccc(CNS(=O)(=O)c2cc(Br)ccc2Br)c1OC	none
Cc1cc(C(=O)NNC(=O)c2ccc(Cl)cc2)no1	none
Cc1ccc2nc(SCc3nc4ccccc4c(=O)[nH]3)[nH]c2c1	hgDAF12 agonist 11
Cc1ccc(NC(=O)NC2CCCCC2)cc1Cl	hgDAF12 agonist 12
O=C(CCN1CCCCC1)c1ccccc1	none
COc1cc(C=Nn2c(-c3cc(C)[nH]n3)n[nH]c2=S)cc(Br)c1O	none
CC(C)OC(=O)NCN1C(=O)C2C3C=CC(C3)C2C1=O (stereo not drawn)	hgDAF12 agonist 11.1
CCc1ccc(-c2n[nH]nc2C2=CC(=O)C[C@H](c3ccc(F)cc3)C2)cc1	none
CC(=O)N1CCc2cc(Br)c(S(=O)(=O)CCC(=O)N3CCN(c4ccccn4)CC3)cc21	none
COc1cccc(COc2ccc3ccc(=O)oc3c2)c1	ssDAF12 agonist 1.0
O=C(COC(=O)Cn1cnc2ccccc2c1=O)Nc1cc(Cl)ccc1[N+](=O)[O-]	hcDAF12 agonist 5.6
CC(C)C(=O)Nc1cccc(NC(=S)NC(=O)c2cccs2)c1	DAX1 inh 4.1
COc1ccc(C2Nc3ccc4ccccc4c3-c3c2c(=O)oc2ccccc32)cc1 (stereo not drawn)	ssDAF12 agonist 1.4
CCOc1ccc(NC(=O)CN(C)C(=O)c2cc(S(=O)(=O)N3CCCCCC3)ccc2OC)cc1OCC	DAX1 inh 3.9
CC(C)(N[C@@H](Cc1ccccc1)C(=O)NCCCc1ccccc1)C(=O)NCc1ccccc1	none (no result: DAX1 inh, SMARCA2 act)
Oc1ccc(Br)cc1-c1n[nH]c(=S)n1Cc1ccccc1	none
CCOc1ccc(C(=O)Nc2ccc(Cl)cn2)cc1Cl	hgDAF12 agonist 13
O=C(NC(=S)NC1CCCCCC1)c1cncc(Br)c1	hgDAF12 agonist 11
O=C1CCC[C@H]2C[C@H](NCc3ccco3)CC[C@]23CCCN13	none (no result: DAX1 inh, SMARCA2 act)
Cc1cc([N+](=O)[O-])nn1CC(=O)N(C)C1CCCCC1	hcDAF12 agonist 6.3
Cc1cc(C)c2cc(C(=O)N3CCC(N4CCCCC4)CC3)[nH]c2c1	DAX1 inh 4.3
COC(=O)C1=C(C)N(Cc2ccccc2C(F)(F)F)C(=NCc2cc(OC)c(OC)c(OC)c2)NC1c1ccccc1C(F)(F)F (stereo not drawn)	none
CC1NC(=O)c2cc3ccccc3cc2-n2c1nc1cc(Cl)ccc1c2=O (stereo not drawn)	ssDAF12 agonist 1.1
Cc1csc(NC(=O)c2cccs2)n1	none
Cc1ccc(S(=O)(=O)N2CCCC(C(=O)NCCN3CCC(Cc4ccccc4)CC3)C2)cc1 (stereo not drawn)	none
CN(CCO)c1ccc2c(c1)Oc1ccccc1CN(Cc1cn(Cc3ccccc3C(F)(F)F)nn1)S2(=O)=O	none
COc1cccc(NC(=O)CN(C2=NC3CS(=O)(=O)CC3S2)c2cccc(C)c2)c1 (stereo not drawn)	ssDAF12 agonist 1.2
O=C(Nc1nc(-c2cccs2)cs1)c1ccc(Cl)s1	hgDAF12 agonist 10.7
O=C(NC(=S)Nc1ccc(Cl)cn1)c1cccs1	ssDAF12 agonist 1.1
CCOC(=O)N(C)c1c(CC)nc2c(OCc3ccccc3C)cccn12	none
COc1ccc(C=Nn2c(-c3ccc(F)cc3)n[nH]c2=S)c(OC)c1OC	none
CCN1CCCCC(NC(=O)c2ccc(F)cc2)C1=O (stereo not drawn)	none
O=C(CSc1ccc2ccccc2n1)c1ccc2c(c1)OCO2	ssDAF12 agonist 2.3
CCCNC(=O)COC(=O)c1ccccc1OCC(=O)Nc1ccc(Br)cc1	none
CCCOC(=S)N/C(=N\S(=O)(=O)c1ccccc1)c1ccccc1	SMARCA2 act 7.9
CCN(CC)S(=O)(=O)c1ccc2c(c1)nc(-c1ccccn1)n2C	hcDAF12 agonist 6.2
O=C(NC(=S)Nc1ccccc1N1CCCC1)c1cccs1	hcDAF12 agonist 5.7
O=C(O)c1cccc(COc2ccc(CO)cc2Cl)c1	DAX1 inh 3.6
CC1CN(C(C)C)C(=S)NC1=O (stereo not drawn)	DAX1 inh 3.6
CCCCc1c(-c2ccc(F)cc2)ncn1CCc1ccccc1OC	none
CC(=O)c1cc(-c2ccc([N+](=O)[O-])cc2)c(=O)n2c1CCC2	none
C[C@H]1[C@@H](OC(=O)NCc2ccccc2)CC[C@@]23CCCN2C(=O)CCC[C@@H]13	none (no result: DAX1 inh, SMARCA2 act)
Cc1ccc(Cn2cc(CN3CC(N4CCSCC4)CS3(=O)=O)nn2)cc1 (stereo not drawn)	none
COC(=O)CCc1nc2ccccc2[nH]c1=O	none
N#CCC(=O)N/N=C\c1ccccc1OC/C=C/c1ccccc1	DAX1 inh 4.3
O=[N+]([O-])c1ccccc1-c1ccc(C(=S)N2CCN(c3ccccc3)CC2)o1	ssDAF12 agonist 1.7
S=c1nccc(-c2ccc3c(c2)CCO3)[nH]1	none

Bioassay records (PubChem BioAssay)
